In PubChem BioAssay AID431 (Sanford-Burnham Center for Chemical Genomics, 2006):
About 1,100 (1.7%) of roughly 63,000 compounds were called active. This excerpt belongs to a sample that is enriched for actives. Measured potencies and affinities stand elsewhere. Values without a mark were called inactive.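 The calls were made as follows: active = compounds whose percent cytotoxicity in the single-dose primary screen, scaled between solvent and toxic-drug controls, exceeds 50; inactive = the rest.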

Assay: cytotoxicity in KRAS-transformed pancreatic duct cells, primary screen, cell-based, fluorescence, HTS (AID 431);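 also: 0% = DMSO solvent wells and 100% = doxorubicin-treated wells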
Settings: HPDE-C7K KRASV12 cells, Alamar Blue viability, 48 h; at 10 µM; hits give high values

| SMILES | cytotoxicity |
| --- | --- |
| COc1cc(S(=O)(=O)N2CCN(c3ccccc3F)CC2)ccc1Cl | 24% |
| Cc1cc(C)nc(/N=C2\NC(=O)CC(C(=O)O)N2c2ccc(Oc3ccccc3)cc2)n1 (stereo unspecified) | 3.8% |
| O=C(Nc1nnc(-c2cccs2)o1)c1cccc(F)c1 | 21.9% |
| COc1cc(OC)cc(C(=O)Nc2ncc3c(n2)CC(C)CC3=O)c1 (stereo unspecified) | 18.9% |
| Cc1cc2nc(NC3=NCN(Cc4cccnc4)CN3)nc(C)c2cc1C | 53.3% (active) |
| CCc1nc(N2CCOCC2)c(C#N)c2c1CCCC2 | -2.9% |
| CCOC(=O)CSC1=C(C#N)C(c2ccc(F)cc2)C(C(C)=O)=C(C)N1 (stereo unspecified) | -0.1% |
| COc1nc(Nc2nc3ccccc3c(=O)[nH]2)nc2ccc(C)cc12 | 91.7% (active) |
| CCOC(=O)c1sc(NC(=O)c2ccco2)nc1-c1ccccc1 | -7.2% |
| Cc1ccc(N2CC(C(=O)N3CCN(C(=O)c4ccco4)CC3)CC2=O)cc1 (stereo unspecified) | 52.5% (active) |
| CN(C)c1oc(-c2ccc(OCc3ccccc3)cc2)nc1C#N | -8.5% |
| Cc1nc(Nc2ccc(F)cc2)[nH]c(=O)c1CCC(C)C | 66.2% (active) |
| Nn1c(Nc2ccccc2)nc2sc3c(c2c1=O)CCC3 | 61.4% (active) |
| CC(=NCc1ccccc1)C1=C(O)COC1=O | -6% |
| O=C(Nc1ccc(-c2nc3ncccc3o2)cc1)c1ccco1 | -8.5% |
| CCCCOc1ccccc1-c1cc(C(=O)O)[nH]n1 | -9.2% |
| COC(=O)c1ccc(C)c(NS(=O)(=O)c2ccc(OC)cc2)c1 | 65.2% (active) |
| CCOc1cccc(C(=O)Nc2ccc(N3CCN(S(C)(=O)=O)CC3)cc2)c1 | -10% |
| c1ccc(-c2nnc(-c3ccccn3)nn2)nc1 | 8.9% |
| Cc1cc(Nc2ccc3ccccc3c2)n2ncnc2n1 | -8.1% |
| Cc1ccc(NC(=O)CSc2nnc(-c3ccco3)c(-c3ccco3)n2)cc1 | 90.7% (active) |

| SMILES | cytotoxicity |
| --- | --- |
| c1ccc(-c2nc(NCc3ccco3)c3ccccc3n2)nc1 | 20% |
| COC(=O)c1ccc2[nH]c(C)cc(=O)c2c1 | -3.5% |
| O=CNC1CCCc2c1[nH]c1ccc(Cl)cc21 (stereo unspecified) | 12.8% |
| COCCSc1ccccc1C(=O)Nc1nnc(C)s1 | -9% |
| Cc1ccccc1NC(=O)N1CCCC(c2nc(-c3ccc(C(C)C)cc3)no2)C1 (stereo unspecified) | 28.5% |
| CC(C)CC(=O)Nc1ncnc2c1C(=O)CC(C)(C)C2 | -2.6% |
| COC(=O)c1cc2ccsc2n1Cc1nc(-c2ccc(OC)cc2)oc1C | 11.1% |
| CCCCn1nnnc1NCc1cccc(OC)c1OC | 12.8% |
| COCCSc1nnc(NC(=O)CSCc2ccccc2)s1 | 16.5% |
| O=S(=O)(Nc1nccs1)c1ccc2c(c1)OCCO2 | 5.1% |
| COc1cc(NS(=O)(=O)c2ccc(C)cc2)c2ncccc2c1 | 69.8% (active) |
| C=C(C)COc1ccc(-c2nc(N)ncc2Oc2ccccc2OC)c(O)c1 | -4.5% |
| COc1cc(S(=O)(=O)N2CCCC3(CCCCC3)C2)ccc1-n1cnnn1 | 76% (active) |
| COc1cc(-c2nnc(COc3ccc4cc(Br)ccc4c3)o2)cc(OC)c1OC | 75.7% (active) |
| COc1cc2[nH]c(=O)n(CCCCCC(=O)N3CCN(c4ccccc4)CC3)c(=O)c2cc1OC | 15.8% |
| CCOC(=O)Nc1ccc2c(c1)N(C(=O)CCN1CCOCC1)c1ccccc1S2 | 0.3% |
| Cc1ccc(C(=O)NCc2ccco2)cc1S(=O)(=O)N1CCCCC1 | -20.4% |
| Cc1ccc2nc(-c3ccc(NC(=O)c4ccco4)cc3)[nH]c2c1 | 14.5% |
| COc1ccc(-c2csc3ncnc(NCCN4CCOCC4)c23)cc1 | 25.8% |
| CC(=O)NCCCc1c[nH]c2ccc(Cl)cc12 | 5.3% |
| C=CCn1c(COc2ccccc2)nnc1SCC(=O)C(C)(C)C | 8.4% |

| SMILES | cytotoxicity |
| --- | --- |
| COC(=O)c1ccc(Oc2cc(C)nc(-n3nc(C)cc3C)n2)cc1 | 32.6% |
| Nc1nc(Cl)nc2c1ncn2[C@@H]1O[C@H](CO)[C@@H](O)[C@H]1O | 2.5% |
| Cc1ccc(S(=O)(=O)NCCC(=O)Nc2nnc(C3CC3)s2)cc1C | 5.5% |
| c1ccc(Nc2ncnc3c2oc2ccccc23)cc1 | -10% |
| C=CCn1c(COc2ccccc2)nnc1SCC(=O)Nc1ccc(S(N)(=O)=O)cc1 | -13.8% |
| COc1cccc(C(=O)Nc2ccc(C)cc2)c1 | 4.1% |
| COc1ccc(OC)c(Nc2nc(N)nc(-c3cc4ccccc4o3)n2)c1 | 1.5% |
| CCOC(=O)Nc1ccc2c(c1)N(C(=O)CN1CCN(C)CC1)c1ccccc1S2 | 5.6% |
| CCOC(=O)c1ccc(-n2[nH]c(-c3ccccc3)cc2=O)cc1 | 58.5% (active) |
| COc1ccccc1N(CC(=O)N1CCCCCC1)S(C)(=O)=O | -11.5% |
| Cc1nc(C)c(C(=O)NCc2ccc(Cl)cc2)o1 | -5.4% |
| O=C(NCC1CCCO1)c1cc(-c2ccncc2)nc2ccc(S(=O)(=O)N3CCOCC3)cc12 (stereo unspecified) | -15.7% |
| CSC1=C(C#N)C(C)C2=C(CC(C)(C)CC2=O)N1 (stereo unspecified) | -15.4% |
| COc1ccc(N(CC(=O)Nc2cc(C)ccc2OC)S(=O)(=O)c2c(C)noc2C)cc1 | 9.5% |
| COc1ccc(-c2[nH]ncc2-c2ccc(Cl)cc2)c(O)c1 | 47% |
| CCOc1ccc(CN2C(=O)CCC2(C)C(=O)NCc2cccnc2)cc1 (stereo unspecified) | 6.9% |
| COc1ccc(N(C(=O)c2ccc(S(=O)(=O)N3CCOCC3)cc2)C2C=CS(=O)(=O)C2)cc1 (stereo unspecified) | -10.3% |
| COc1cc2c(C(=O)N3CCN(Cc4ccc5c(c4)OCO5)CC3)cn(C)c(=O)c2cc1OC | -9% |
| C=CCNc1oc(Cc2cccc3ccccc23)nc1C#N | -8.6% |
